# NALP3 yeast inh = blocks the NALP3 inflammasome reconstituted in yeast; Yeast reconstituted NLRP3/ASC/caspase-1, beta-gal luminescence, 24 h; inhibition, % at 10 µM; 0.39% of 330,000 active; AID 2825;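 active means inhibition of 50% or more; inactive means inhibition below 50%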;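 further: plate controls were induced DMSO wells for no effect and uninduced yeast grown without galactose for full effect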
# V-ATPase pHluor = yeast V-ATPase proton transport regulation by pHLuorin | S. cerevisiae, pHLuorin cytosolic pH fluorescence | response, % at 10 µM | 0.37% of 350,000 active; in the data active means response mostly above about 7.3%, no sharp cut-off; inactive means mostly below about 5.4%; further: actives read high
# NALP1 inh = inhibitors of NALP1 inflammasome in yeast | S. cerevisiae NALP1/ASC/caspase-1 growth, X-gal OD620, 72 h | AID 2071 | inhibition, % at 10 µM | 0.61% of 280,000 active; in the data active means inhibition mostly above about 24%, no sharp cut-off; inactive means mostly below about 32%
# tim23-1 inh = tim23-1 yeast growth inhibition; inhibition, % at 20 µM; 1.3% of 330,000 active; S. cerevisiae tim23-1 growth, BacTiter-Glo luminescence, 24 h;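 active means growth inhibition of the mutant yeast at or above 50%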;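 further: temperature-sensitive mutant grown at 25 °C; plate controls were DMSO-treated mutant yeast for no effect and medium wells lacking yeast for full effect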
# tim10-1 inh = growth inhibitors of tim10-1 mutant yeast | inhibition, % at 20 µM | S. cerevisiae tim10-1 ts strain growth, BacTiter-Glo, 24 h | 2.2% of 330,000 active;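 active means inhibition of at least 40%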;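 further: mutant grown at 25 °C; 0% = DMSO wells with yeast and 100% = wells holding no yeast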
# TIM10 inh = growth inhibitors of TIM10 yeast strain. S. cerevisiae TIM10 strain growth, BacTiter-Glo luminescence, 24 h. inhibition, % at 10 µM. 1.4% of 330,000 active. AID 463195;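 active means inhibition of 40% or more at the single tested concentration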;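 further: wild-type TIM10 isogenic control strain grown at permissive 25 °C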
# V-ATPase pH SP = yeast V-ATPase proton transport regulation; shares compounds with V-ATPase pHluor; S. cerevisiae pHLuorin cytosolic pH; 2% of 980 active; AID 602197; response, % at 10 µM; in the data active means response above about 24%;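 further: plate controls were vehicle wells for no effect and positive control wells for full effect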
# The depositor's hits bear a star; . = not tested or not shown. Rows were chosen to be rich in hits. Some 4.2% of all compounds tested hit in one or more screens of this group.
SMILES,NALP3 yeast inh,V-ATPase pHluor,NALP1 inh,tim23-1 inh,tim10-1 inh,TIM10 inh,V-ATPase pH SP
CCOC(=O)c1ccc(NC(=S)NC(=O)COc2ccccc2)cc1,21,65*,14,23,16,30,-4
COc1ccc(N2CCN(C3CCCN(Cc4ccc(F)cc4Cl)C3)CC2)cc1 (stereo not drawn),26,-1,17,10,0,-11,.
O=C(COC(=O)c1ccc(Cl)c(S(=O)(=O)N2CCCCC2)c1)NCC1CCCO1 (stereo not drawn),11,3,12,-1,-7,12,.
CCCC(=O)NC(c1ccc(Cl)cc1Cl)c1ccc2cccnc2c1O (stereo not drawn),15,3,-3,49,-12,-63,.
Cc1ccc(/C=N/NC(=O)Nc2ccccc2)o1,29,38*,35,6,10,8,1
C=CCNC(=O)c1nn2cccnc2c1Cl,22,11*,6,6,7,-10,-1
COc1ccc(Cc2n[nH]c(=O)c3ccccc23)cc1OC,-18,22*,-8,3,10,4,3
CC(=O)N1N=C(c2ccccc2)OC1(C)CC(=O)Nc1ccccc1 (stereo not drawn),7,8.3*,21,20,24,4,0
COc1ccc([C@H]2C[C@@H](O)[C@H](n3cc(-c4ccc(F)cc4)nn3)CN2C(=O)C2CCCCC2)cc1,.,7.0*,.,.,.,.,1
Cc1ccc(NS(=O)(=O)c2cccc(C(=O)N3CCCCCCC3)c2)cc1,8,11*,.,10,13,-1,-1
COn1c(SCc2cccc(Cl)c2)nc2ccccc2c1=O,0,15*,6,12,5,20,-1
O=C(CCN1C(=O)/C(=C\c2cccs2)SC1=S)Nc1ccccn1,5,6.2*,10,3,-3,1,-3
COc1cc2c(cc1C1NC(=S)NC(C)=C1C(N)=O)CCCC2 (stereo not drawn),14,1,-2,1,12,2,.
O=C(CCl)N1CCN(C(=O)C2COc3ccccc3O2)CC1 (stereo not drawn),1,14*,.,28,19,4,1
Cc1cc(C)c(OCCOCCN2CCNCC2)c(C)c1,-2,16*,-10,15,5,4,0
COC(=O)c1ccccc1C(=O)c1ccc2c(c1)NC(=O)CO2,-7,-1,15,3,11,0,.
O=C(CN1CCN(C(=O)c2ccc(-c3nc4ccccc4s3)o2)CC1)Nc1ccc(F)cc1,17,6,.,40,-12,15,.
CCOC(=O)C1CCN(C(=O)COC(=O)/C=C/c2ccccc2)CC1,-8,9.4*,.,4,6,9,-5
CCOc1ccc(NC(=O)CCC(=O)N/N=C(\C)c2cccs2)cc1,8,8.8*,15,-1,-13,6,1
CCOC(=O)C1CCN(C(=O)CN(c2cccc(C(F)(F)F)c2)S(C)(=O)=O)CC1,6,12*,1,7,8,11,1
CCn1cc(C(=O)NCCC(=O)NCCCO)c(=O)c2cc3c(cc21)OCO3,20,4,12,17,9,6,.
Cc1cc(N2CCOCC2)n2nc(C)c(-c3ccccc3)c2n1,12,-8,18,38,29,6,.
CC1CN(CC(O)COCc2ccc3c(c2)OCO3)CC(C)O1 (stereo not drawn),15,-5,-17,-2,12,-20,.
Oc1ccccc1CC=NC1CCCCC1,.,9,.,.,.,.,.
Cc1[nH]c(C)c(S(=O)(=O)N(Cc2ccccc2)C(C)(C)C)c1C(=O)N1CCCC1,2,10*,14,9,8,5,3
SMILES,NALP3 yeast inh,V-ATPase pHluor,NALP1 inh,tim23-1 inh,tim10-1 inh,TIM10 inh,V-ATPase pH SP
Cc1cc(=O)oc2cc(OCC(=O)NC3CC(C)(C)NC(C)(C)C3)ccc12,2,11*,5,1,-4,10,0
O=C(NCc1cccnc1)/C(=C/c1ccc(-c2cccc(C(F)(F)F)c2)o1)NC(=O)c1ccccc1,21,1,3,10,21,2,.
NNc1nc2ccc(F)cc2s1,17,0,41,20,13,5,.
Cc1c(NC(=O)COc2cccc(Cl)c2Cl)c(=O)n(-c2ccccc2)n1C,5,0,.,7,5,3,.
O=C1CSC(c2ccccc2[N+](=O)[O-])N1c1cccc(F)c1 (stereo not drawn),14,8.3*,-2,14,16,9,9
CCCOC(=O)c1ccc(-c2ccc(C=O)o2)cc1,4,8.2*,34,33,30,8,5
CC(=O)Nc1ccc(NC(=O)C(C)OC(=O)c2cccc(S(=O)(=O)N3CCCCC3)c2)cc1 (stereo not drawn),1,4,12,7,5,11,.
O=C(Nc1nnc(-c2ccccc2Cl)o1)c1ccco1,9,11*,-12,18,-9,-20,1
Cc1ccc(OCc2cc(C(=O)NCC(C)(C)N3CCOCC3)no2)cc1C,30,8.2*,7,13,4,-14,-7
CCOC(=O)c1c(NC(=O)COC(=O)CCNS(=O)(=O)c2ccccc2)sc(C(=O)NC)c1C,.,9.8*,.,.,.,.,1
O=[N+]([O-])c1ccc(CN2CC(N3CCN(CC4CC4)CC3)CS2(=O)=O)cc1 (stereo not drawn),.,2,.,.,.,.,.
CCCN(CC(=O)Nc1ccccc1C)C(=O)C1CC(=O)N(Cc2ccccc2)C1 (stereo not drawn),13,2,.,9,2,-3,.
O=S(=O)(c1ccc(Oc2ncnc3scc(-c4ccccc4)c23)cc1)N1CCOCC1,16,4,9,32,29,9,.
Cc1ccc(S(C)(=O)=NC(=O)NC(=O)c2c(F)cccc2Cl)cc1 (stereo not drawn),5,1,4,13,8,26,.
CCOc1ccc(NC(=O)CCC(=O)NNC(=O)c2ccco2)cc1,-6,9.2*,9,6,7,4,3
Cc1nn(-c2ccc(N3CCOCC3)nn2)c(C)c1CCC(=O)NCc1ccccc1,-8,-2,-8,5,22,-1,.
Cc1ccc(-c2csc3ncn(C(C)C(=O)O)c(=O)c23)cc1 (stereo not drawn),12,0,-4,3,-8,-5,.
CCOC(=O)C(C)Oc1ccc(NC(=O)C(Cl)Cl)cc1 (stereo not drawn),8,2,.,23,19,23,.
O=C(O)c1ccc(N2C(=O)CC(N3CCC(c4nc5ccccc5[nH]4)CC3)C2=O)cc1 (stereo not drawn),-4,1,-72,4,-10,-15,.
CCCn1c(=O)c2sccc2n2c(CCCC(=O)NC3CCN(Cc4ccccc4)CC3)nnc12,15,10*,-9,5,20,-7,-1
Cc1ccc(S(=O)(=O)N2CCN(C(=O)COC(=O)CCOc3cc(C)ccc3C)CC2)cc1,1,10*,.,13,27,23,2

# High-throughput results from PubChem BioAssay.
